Assay results from PubChem BioAssay (NCI).
Values joined by “and” are separate entries in the source; they are usually repeats but may differ in a detail not shown here. Equal entries are not always repeated. Compounds without any hit were thinned out: in the full panel of roughly 83,000, 20% have a hit.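 Single-concentration screen, 48 h exposure, 96-well plates. Endpoint: percent growth. Below 10 = active.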 Active and inactive are the calls of the source.

Assays:
Test in all cases: NCI-60 one-dose screen, 48 h (100 = growth as untreated, 0 = no growth, -100 = all killed)
Conditions in all cases: 10 µM unless noted
SR leukemia = system: SR leukemia
RPMI-8226 leukemia = system: RPMI-8226 leukemia
OVCAR-8 ovarian = system: OVCAR-8 ovarian
OVCAR-5 ovarian = system: OVCAR-5 ovarian
OVCAR-4 ovarian = system: OVCAR-4 ovarian
SK-OV-3 ovarian = system: SK-OV-3 ovarian
IGROV1 ovarian = system: IGROV1 ovarian
OVCAR-3 ovarian = system: OVCAR-3 ovarian
HS 578T breast = system: HS 578T breast
NCI/ADR-RES ovarian = system: NCI/ADR-RES ovarian
T-47D breast = system: T-47D breast
BT-549 breast = system: BT-549 breast
MDA-MB-435 melanoma = system: MDA-MB-435 melanoma
SW-620 colon = system: SW-620 colon
HCT-116 colon = system: HCT-116 colon
HCC-2998 colon = system: HCC-2998 colon
KM12 colon = system: KM12 colon
MCF7 breast = system: MCF7 breast

Measured: growth

CCN1CCN(CCNc2nccc(-c3c(-c4cccc(O)c4)nc4sccn34)n2)S1(=O)=O
inactive: SR leukemia 59.4% and 36.2% | RPMI-8226 leukemia 69.3% and 102% | OVCAR-8 ovarian 90% and 68.3% | OVCAR-5 ovarian 87.2% and 95.5% | OVCAR-4 ovarian 106% and 77.7% | SK-OV-3 ovarian 38.4% and 39.1% | IGROV1 ovarian 54% and 57.5% | OVCAR-3 ovarian 92.9% and 86.7% | HS 578T breast 78% | NCI/ADR-RES ovarian 102% and 103% | T-47D breast 76.7% and 72.5% | BT-549 breast 72% and 83.8% | MDA-MB-435 melanoma 20% and 11% | SW-620 colon 107% and 101% | HCT-116 colon 53.5% and 47.7% | HCC-2998 colon 111% and 97.1% | KM12 colon 52.4% and 68.9%

CN1CCN(c2ccc3nc(-c4c(N)c5c(F)cccc5[nH]c4=O)[nH]c3c2)CC1
-66% (active) and 49.3% (inactive): BT-549 breast
19.1% (inactive) and 3.86% (active): HCT-116 colon
active: SR leukemia -11.8% and 1.99% | HS 578T breast 2.57%
1.69% (active) and 24.6% (inactive): SK-OV-3 ovarian
inactive: RPMI-8226 leukemia 47.5% and 53.7% | OVCAR-8 ovarian 35.4% and 28.2% | OVCAR-5 ovarian 56.1% and 61.3% | OVCAR-4 ovarian 64.7% and 53.9% | IGROV1 ovarian 13.9% and 13.5% | OVCAR-3 ovarian 53.5% and 48.2% | NCI/ADR-RES ovarian 41% and 47% | T-47D breast 71.6% and 64.4% | MDA-MB-435 melanoma 26.6% and 16.1% | SW-620 colon 14.3% and 15.8% | MCF7 breast 14.8% and 14.7% | KM12 colon 12.8% and 13.7%

COc1cc2c(Nc3ccc(Cl)c(Cl)c3F)ncnc2cc1OCC1C[C@@H]2CN(C)C[C@@H]2C1 (stereo partly drawn)
-87.2% (active) and 36.9% (inactive): BT-549 breast
-71.9% (active) and 13.4% (inactive): MCF7 breast
-89.8% (active) and 37.6% (inactive): OVCAR-5 ovarian
-88.4% (active) and 27.4% (inactive): OVCAR-8 ovarian
-87.7% (active) and 22.2% (inactive): HCC-2998 colon
-88.5% (active) and 39.9% (inactive): KM12 colon
active: SR leukemia -23.1% and -45.4% | RPMI-8226 leukemia -48.5% and 6.02% | SK-OV-3 ovarian -87.7% and -13.8% | IGROV1 ovarian -70.1% and -9.02% | HS 578T breast -16.9% | T-47D breast -74.6% and -6.7% | MDA-MB-435 melanoma -95.8% and -38% | SW-620 colon -76.6% and 6.96% | HCT-116 colon -85.4% and 7.79%
-42.7% (active) and 29.5% (inactive): OVCAR-4 ovarian
-56.5% (active) and 29.6% (inactive): NCI/ADR-RES ovarian
-53.9% (active) and 25.6% (inactive): OVCAR-3 ovarian

O=C(O)CCCCc1ccc([N+](=O)[O-])cc1
inactive: SR leukemia 105% and 89.5% | RPMI-8226 leukemia 95.4% and 87.7% | OVCAR-8 ovarian 114% and 102% | OVCAR-5 ovarian 116% and 89.9% | OVCAR-4 ovarian 101% and 106% | SK-OV-3 ovarian 109% and 106% | IGROV1 ovarian 98.1% and 95.9% | OVCAR-3 ovarian 106% and 121% | HS 578T breast 127% and 104% | NCI/ADR-RES ovarian 101% and 107% | T-47D breast 102% and 107% | BT-549 breast 100% | MDA-MB-435 melanoma 111% and 113% | SW-620 colon 96.4% and 116% | HCT-116 colon 103% and 102% | HCC-2998 colon 106% and 94.9% | KM12 colon 91.1% and 108%

O=C(CCl)c1ccc2c(c1)Nc1ccccc1S2
85.5% (inactive) and -32.4% (active): MCF7 breast
13.6% (inactive) and 6.19% (active): SR leukemia
71.2% (inactive) and -3.6% (active): T-47D breast
inactive: RPMI-8226 leukemia 63.4% and 52.1% | OVCAR-8 ovarian 95.1% and 88.7% | OVCAR-5 ovarian 105% and 117% | OVCAR-4 ovarian 90.1% and 83.4% | SK-OV-3 ovarian 100% and 99.3% | IGROV1 ovarian 104% and 93.3% | OVCAR-3 ovarian 96.8% and 71.6% | HS 578T breast 93% and 106% | NCI/ADR-RES ovarian 94.7% and 95.9% | BT-549 breast 74% and 76.1% | MDA-MB-435 melanoma 100% and 88.9% | SW-620 colon 92.2% and 79.1% | HCT-116 colon 69.1% and 64.3% | HCC-2998 colon 83.3% | KM12 colon 104% and 102%

O=C(Nc1cccc(-n2ccc3c(NC(=O)c4ccccc4)nccc32)c1)c1ccc(Cl)c(C(F)(F)F)c1
-36.7% (active) and 88.1% (inactive): T-47D breast
4.27% (active) and 56.4% (inactive): IGROV1 ovarian
-86.6% (active) and 51.6% (inactive): OVCAR-3 ovarian
-75.1% (active) and 76.7% (inactive): BT-549 breast
-48.5% (active) and 37.4% (inactive): MCF7 breast
6.88% (active) and 70.1% (inactive): OVCAR-4 ovarian
-27.9% (active) and 64.4% (inactive): HCC-2998 colon
-99.1% (active) and 32.4% (inactive): HCT-116 colon
inactive: OVCAR-8 ovarian 44.6% | OVCAR-5 ovarian 16.2% and 76.5% | SK-OV-3 ovarian 11.8% and 70.6% | HS 578T breast 90.1%
-54.5% (active) and 42.7% (inactive): KM12 colon
-33% (active) and 58.4% (inactive): NCI/ADR-RES ovarian
-73.8% (active) and 48.8% (inactive): SW-620 colon
-47.6% (active) and 32.3% (inactive): RPMI-8226 leukemia
-59% (active) and 54.9% (inactive): MDA-MB-435 melanoma
active: SR leukemia -21.7% and 4.99%

Cc1nnc(NC/C=C/c2ccccc2)s1
inactive: SR leukemia 113% | RPMI-8226 leukemia 102% and 118% | OVCAR-8 ovarian 102% | OVCAR-5 ovarian 112% | OVCAR-4 ovarian 102% and 111% | SK-OV-3 ovarian 98.4% and 118% | IGROV1 ovarian 112% and 114% | OVCAR-3 ovarian 99.7% | HS 578T breast 122% and 105% | NCI/ADR-RES ovarian 103% and 102% | T-47D breast 91.6% and 101% | BT-549 breast 97.6% and 113% | MDA-MB-435 melanoma 110% and 108% | SW-620 colon 113% and 105% | MCF7 breast 98.8% and 96.2% | HCT-116 colon 105% and 100% | KM12 colon 94.4%

COC(=O)c1nc(N)nc(C(=O)OC)c1C(=O)c1ccc(OC)cc1
inactive: SR leukemia 90.2% and 22.8% | RPMI-8226 leukemia 107% and 32.6% | OVCAR-8 ovarian 105% and 55.1% | OVCAR-5 ovarian 121% and 87.5% | OVCAR-4 ovarian 105% and 37.6% | SK-OV-3 ovarian 106% and 83.3% | IGROV1 ovarian 106% and 66.6% | OVCAR-3 ovarian 117% and 70.1% | HS 578T breast 105% and 81.2% | NCI/ADR-RES ovarian 105% and 37.4% | T-47D breast 101% and 35.5% | BT-549 breast 144% and 77.1% | MDA-MB-435 melanoma 104% and 66.8% | SW-620 colon 113% and 61.9% | MCF7 breast 96% and 41.9% | HCT-116 colon 108% and 38.1% | HCC-2998 colon 108% and 79.3% | KM12 colon 107% and 53.7%

NS(=O)(=O)c1cc2c(cc1Cl)NC(C(Cl)Cl)NS2(=O)=O (stereo not drawn)
inactive: SR leukemia 99.8% | RPMI-8226 leukemia 96.7% and 100% | OVCAR-8 ovarian 99.2% and 95.3% | OVCAR-5 ovarian 96.6% | OVCAR-4 ovarian 97.4% and 114% | SK-OV-3 ovarian 106% and 114% | IGROV1 ovarian 101% and 109% | OVCAR-3 ovarian 119% and 126% | HS 578T breast 124% and 128% | NCI/ADR-RES ovarian 101% and 108% | T-47D breast 104% | BT-549 breast 70.5% and 102% | MDA-MB-435 melanoma 101% and 104% | SW-620 colon 110% | MCF7 breast 93.1% and 110% | HCT-116 colon 101% and 100% | HCC-2998 colon 111% | KM12 colon 111%
